The supplement of paper PMC12645437, “Orthogonal IMiD-Degron Pairs Induce Selective Protein Degradation in Cells” (ACS Chemical Biology, 2025)
Over roughly 8,300 sequences, “log2 fold change of degron read counts, EGFP-low vs EGFP+ sorted cells (limma voom), compound-induced degradation” has its median near -1.1; the highest 2% begin near 3.2. Shown is part of a subset that was picked to be rich in the highest values.

T1: CRBN, Q96SW2
T1 chain: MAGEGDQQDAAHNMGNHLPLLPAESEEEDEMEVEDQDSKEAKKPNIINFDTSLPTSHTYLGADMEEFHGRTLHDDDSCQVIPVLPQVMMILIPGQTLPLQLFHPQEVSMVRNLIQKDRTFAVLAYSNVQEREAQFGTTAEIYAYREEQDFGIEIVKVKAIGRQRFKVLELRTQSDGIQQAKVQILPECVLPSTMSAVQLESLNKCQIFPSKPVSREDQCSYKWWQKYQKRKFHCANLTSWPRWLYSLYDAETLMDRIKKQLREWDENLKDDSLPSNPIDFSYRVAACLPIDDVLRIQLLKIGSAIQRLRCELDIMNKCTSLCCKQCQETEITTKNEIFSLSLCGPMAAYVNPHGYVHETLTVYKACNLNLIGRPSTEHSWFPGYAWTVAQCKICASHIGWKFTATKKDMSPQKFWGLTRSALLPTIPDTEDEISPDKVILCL


Molecular target: T1, CRBN, Q96SW2
Experiment: log2 fold change of degron read counts, EGFP-low vs EGFP+ sorted cells (limma voom), compound-induced degradation; higher = more compound-induced degradation of the degron-EGFP fusion; degrons are variants of IKZF1/3 zinc finger 2; compound dose not given here
Conditions: Jurkat, 18 h
[1] = compound: compound 19 (5-tert-butyl-thalidomide)
[2] = compound: compound 22 (5-morpholino-thalidomide)
[3] = compound: compound 33 (diphenyl IMiD analogue)
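Note: pooled lentiviral library of zinc finger degron-EGFP fusions in mCherry-positive Jurkat cells, FACS-sorted after compound exposure, with degron abundance counted by next-generation sequencing.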

Row | Sequence | log2 fold change of degron read counts [1] | log2 fold change of degron read counts [2] | log2 fold change of degron read counts [3] | log2 fold change of degron read counts (compound: thalidomide)
1 | FECEICGAPFTQKGNLLRHIKL [46F_47E_49E_50I_52G_53A_54P_55F_67L_, Q9UKT9] | 2.7 | -0.51 | 1.41 | 2.07
2 | FTCEICGAPFTQKGNLLRHIKL [46F_47T_49E_50I_52G_53A_54P_55F_67L_, Q9UKT9] | 2.99 | 3.21 | 2.47 | 3.17
3 | FHCEICGAPFTQKGNLLRHIKL [46F_47H_49E_50I_52G_53A_54P_55F_67L_, Q9UKT9] | 4 | 3.46 | 2.38 | 1.9
4 | FACEICGAPFTQKGNLLRHIKL [46F_47A_49E_50I_52G_53A_54P_55F_67L_, Q9UKT9] | 3.6 | 2.51 | 0.463 | 1.72
5 | FDCEICGAPFTQKGNLLRHIKL [46F_47D_49E_50I_52G_53A_54P_55F_67L_, Q9UKT9] | 2.21 | 0.891 | -0.242 | 0.789
6 | FLCEICGAPFTQKGNLLRHIKL [46F_47L_49E_50I_52G_53A_54P_55F_67L_, Q9UKT9] | 2.96 | 2.82 | 2.69 | 3.17
7 | FRCEICGAPFTQKGNLLRHIKL [46F_47R_49E_50I_52G_53A_54P_55F_67L_, Q9UKT9] | 3.62 | 3.98 | 3.31 | 3.58
8 | FHCEICGAFFTQKGNLLRHIKL [46F_47H_49E_50I_52G_53A_54F_55F_67L_, Q9UKT9] | 0.885 | -0.276 | 0.198 | -1.2
9 | FHCEICGADFTQKGNLLRHIKL [46F_47H_49E_50I_52G_53A_54D_55F_67L_, Q9UKT9] | -1.38 | -3.23 | -1.06 | -2.34
10 | FLCEQCGAMFTQKGNLLRHIKL [46F_47L_49E_50Q_52G_53A_54M_55F_67L_, Q9UKT9] | -2.2 | -2.48 | -0.823 | -1.31
11 | FECDICGAIFTQKGNLLRHIKL [46F_47E_49D_50I_52G_53A_54I_55F_67L_, Q9UKT9] | -1.92 | -1.75 | -0.965 | 0.171
12 | FQCNQCGAFFTQKGNLLRHIKL [46F_47Q_49N_50Q_52G_53A_54F_55F_67L_, Q9UKT9] | -2.56 | -2.44 | -1.62 | -1.28
13 | FICEQCGANFTQKGNLLRHIKL [46F_47I_49E_50Q_52G_53A_54N_55F_67L_, Q9UKT9] | -2.09 | -0.316 | 0.362 | 0.322
14 | FRCNICGASFTQKGNLLRHIKL [46F_47R_49N_50I_52G_53A_54S_55F_67L_, Q9UKT9] | 0.331 | 0.291 | 0.894 | 0.839
15 | FVCDICGARFTQKGNLLRHIKL [46F_47V_49D_50I_52G_53A_54R_55F_67L_, Q9UKT9] | 0.23 | 1.75 | -0.304 | 1.47
16 | FFCDICGARFTQKGNLLRHIKL [46F_47F_49D_50I_52G_53A_54R_55F_67L_, Q9UKT9] | 3.58 | 3.35 | 0.994 | 0.0481
17 | FWCDICGARFTQKGNLLRHIKL [46F_47W_49D_50I_52G_53A_54R_55F_67L_, Q9UKT9] | 3.15 | 3.82 | 0.741 | 0.265
18 | FLCDICGARFTQKGNLLRHIKL [46F_47L_49D_50I_52G_53A_54R_55F_67L_, Q9UKT9] | -0.594 | -2.06 | -0.802 | 0.425
19 | FRCDICGARFTQKGNLLRHIKL [46F_47R_49D_50I_52G_53A_54R_55F_67L_, Q9UKT9] | -1.84 | -2.03 | -1.21 | -0.575
20 | FQCDICGARFTQKGNLLRHIKL [46F_47Q_49D_50I_52G_53A_54R_55F_67L_, Q9UKT9] | -1.01 | 1.3 | 0.0735 | 3.03
21 | FYCDICGARFTQKGNLLRHIKL [46F_47Y_49D_50I_52G_53A_54R_55F_67L_, Q9UKT9] | 3.31 | 3.35 | 0.716 | -0.312
22 | FACDICGARFTQKGNLLRHIKL [46F_47A_49D_50I_52G_53A_54R_55F_67L_, Q9UKT9] | 3.46 | 1.91 | -1.69 | -0.979
23 | FDCDICGARFTQKGNLLRHIKL [46F_47D_49D_50I_52G_53A_54R_55F_67L_, Q9UKT9] | 1.85 | 0.0154 | -1.13 | -0.0241
24 | FGCDICGARFTQKGNLLRHIKL [46F_47G_49D_50I_52G_53A_54R_55F_67L_, Q9UKT9] | 2.15 | 0.817 | -1.24 | 0.195
25 | FCCDICGARFTQKGNLLRHIKL [46F_47C_49D_50I_52G_53A_54R_55F_67L_, Q9UKT9] | 2.34 | 2.23 | 0.356 | 1.57
26 | FTCDICGARFTQKGNLLRHIKL [46F_47T_49D_50I_52G_53A_54R_55F_67L_, Q9UKT9] | 1.44 | 2.55 | 0.655 | 1.76
27 | FGCDVCGALFTQKGNLLRHIKL [46F_47G_49D_50V_52G_53A_54L_55F_67L_, Q9UKT9] | -0.285 | -1.26 | 0.277 | -1.67
28 | FLCNQCGRHFTQKGNLLRHIKL [46F_47L_49N_50Q_52G_53R_54H_55F_67L_, Q9UKT9] | -2.4 | -2.59 | -2.64 | -2
